Assay results: PubChem BioAssay

Molecular target: Dihydroorotate dehydrogenase (quinone), mitochondrial (Plasmodium falciparum (isolate 3D7)) (UniProt Q08210)
Experiment: PfDHODH enzyme inhibitors, primary screen, biochemical, C-terminal His tag, absorbance 600 nm (AID 1175);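 note: recombinant parasite enzyme with a five histidine tag at its C terminus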
Conditions: DCIP absorbance 600 nm, higher = more signal, called active from +8 up or from −8 down
Note: test concentration not given here.

Chain of Dihydroorotate dehydrogenase (quinone), mitochondrial (Plasmodium falciparum (isolate 3D7)) (Q08210 whole entry, looked up): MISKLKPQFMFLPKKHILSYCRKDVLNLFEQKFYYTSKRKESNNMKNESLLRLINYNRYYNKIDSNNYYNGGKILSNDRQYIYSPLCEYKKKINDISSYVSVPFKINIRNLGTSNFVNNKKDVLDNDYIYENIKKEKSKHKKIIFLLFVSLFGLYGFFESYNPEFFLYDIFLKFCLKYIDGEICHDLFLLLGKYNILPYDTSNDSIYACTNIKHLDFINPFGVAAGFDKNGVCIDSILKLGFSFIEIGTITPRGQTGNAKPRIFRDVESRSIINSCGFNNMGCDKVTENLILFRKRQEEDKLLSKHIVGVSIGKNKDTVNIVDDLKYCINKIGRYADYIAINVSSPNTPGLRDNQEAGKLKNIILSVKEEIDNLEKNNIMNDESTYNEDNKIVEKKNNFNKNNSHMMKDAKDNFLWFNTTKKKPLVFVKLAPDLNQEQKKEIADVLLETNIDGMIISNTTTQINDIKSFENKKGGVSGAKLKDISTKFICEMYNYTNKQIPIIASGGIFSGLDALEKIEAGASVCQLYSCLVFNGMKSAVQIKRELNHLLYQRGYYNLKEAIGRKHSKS

Composite z-score, inactive:
CC(C)NC(=O)[C@@]1(C)c2ccccc2C(=O)N(Cc2ccccc2)[C@H]1c1ccc(CO)cc1 -1.48
CCCCC(O)C1C=CC2C(=O)N(c3ccccc3)C(=O)C2N1Nc1ccc([N+](=O)[O-])cc1 (stereo not drawn) 0.0188
Cc1ccc(S[C@]2(C(=O)NC3CC3)CC(=O)N(C(C)C)[C@@H]2c2ccc(CO)cc2I)cc1 -0.632
COCCOC(=O)N1C(=O)[C@@]2(c3cc(C#CCC(C(=O)OC)C(=O)OC)ccc31)[C@H](C(=O)Nc1nc3ccccc3s1)[C@H]1C(=O)O[C@H](c3ccccc3)[C@H](c3ccccc3)N1[C@@H]2c1ccc(OCCO)cc1 -0.859
COC(=O)C1=CC(CCCO)=CC(c2cccs2)N(Cc2cc3c(cc2Br)OCO3)C=C1C(=O)OC (stereo not drawn) -0.851
CN1C(=O)C2C(C1=O)C1C=C(c3ccc(CO)cc3)C2C(C2CC2)N1C (stereo not drawn) 0.918
COCCCNC(=O)[C@@H]1c2ccccc2C(=O)N(Cc2ccc(OC(F)(F)F)cc2)[C@H]1c1ccc(CO)cc1 0.228
COCCCNC(=O)[C@@]1(CCC(=O)OC(C)(C)C)COC(c2ccc(OCCCO)cc2)=N1 -0.176
O=C(O)[C@H](Cc1ccccc1)n1cc(C2(O)CCCCC2)nn1 -1.6
CN(C)CCCC[C@@H]1NC(=O)[C@@H]2C[C@H](C(=O)NCCCCCCNC(=O)CS)[C@H](c3ccc(O)cc3)N2C1=O -0.173
COC(=O)[C@@]1(Cc2ccc(OC)cc2)[C@H]2c3cc(C(=O)N4CCCC4)n(CCn4cc([N+](=O)[O-])nc4C)c3C[C@H]2CN1C(=O)c1ccccc1 -0.329
[N-]=[N+]=NCc1ccccc1[C@@H]1OC(c2ccc(OCCCO)cc2)=N[C@]1(Cc1ccccc1N=[N+]=[N-])C(=O)O 0.454
C=CCOC(=O)[C@H]1[C@@H]2C(=O)O[C@@H](c3ccccc3)[C@@H](c3ccccc3)N2[C@@H](c2ccc(OCCOC(=O)[C@H]3C[C@H]4C(=O)N[C@@H](CC(C)C)C(=O)N4[C@H]3c3ccc(O)cc3)cc2)[C@]12C(=O)Nc1ccccc12 -0.976
COc1ccc([Si](C)(C)[C@H]2[C@H](CC(=O)N3Cc4ccccc4C[C@H]3CO)O[C@@]3(C(=O)N(c4ccccc4)c4ccccc43)[C@@H]2C)cc1 -1.05
N#Cc1ccc(-c2cccc(=O)o2)cc1 -0.578
COCCOC(=O)N1C(=O)[C@@]2(c3ccccc31)[C@H](C(=O)N1CCN(c3ncccn3)CC1)[C@H]1C(=O)O[C@H](c3ccccc3)[C@H](c3ccccc3)N1[C@@H]2c1ccccc1OCCO -1.35
NC(=O)NCC#Cc1ccc2c(c1)[C@]1(C(=O)N2)[C@H](c2ccc(OCCO)cc2)N2[C@H](c3ccccc3)[C@H](c3ccccc3)OC(=O)[C@H]2[C@@H]1C(=O)O -0.996
COC(=O)[C@@]1(Cc2ccc(OC)cc2)[C@H]2c3cc(C(=O)N(C)C)[nH]c3C[C@H]2CN1C(=O)c1ccccc1 -0.309

System: not listed separately
Experiment: P. aeruginosa biofilm formation inhibitors, primary screen, strain PAO1, LB-PBS medium, absorbance 600 nm (AID 1176)
Conditions: P. aeruginosa PAO1 growth/biofilm, A600, 12 h; higher = more signal

z-score, inactive:
COc1cc(OC)c(C(O)C2C=CC3C(=O)N(c4ccccc4)C(=O)C3N2Nc2ccc(C(C)C)cc2)cc1Br (stereo not drawn) 2.24
CC(C)c1nc2cc(Br)ccc2c(=O)o1 0.13
CN1C(=O)[C@@H]2[C@@H](CC(COc3ccccc3)=C3[C@@H](CCc4ccccc4)OB(O)C[C@@H]32)C1=O 0.2
O=C(NCCN1CCOCC1)[C@@H]1c2ccccc2C(=O)N(Cc2ccc(OC(F)(F)F)cc2)[C@H]1c1ccc(CO)cc1 0.925
CN(C)c1ccc(C(O)C2C=CC3C(=O)N(Cc4ccccc4)C(=O)C3N2n2cnnc2)cc1 (stereo not drawn) 1.77
CC(C)C(O)C1C=CC2C(=O)NC(=O)C2N1Nc1ccccn1 (stereo not drawn) 0.612
COc1ccc([Si](C)(C)[C@@H]2[C@@H](CC(=O)N3Cc4ccccc4C[C@H]3CO)O[C@]3(C(=O)N(Cc4ccc(N5CCOC5=O)cc4)c4ccccc43)[C@H]2C)cc1 1.18
COCCOC(=O)N1C(=O)[C@@]2(c3cc(C#CCC(C(=O)OC)C(=O)OC)ccc31)[C@H](C(=O)Nc1nc3ccccc3s1)[C@H]1C(=O)O[C@H](c3ccccc3)[C@H](c3ccccc3)N1[C@@H]2c1ccc(O)cc1 0.678
COc1cc(CO)cc(I)c1O[C@H]1C=C(C(=O)NCCO)C[C@@H](NC2CCCCCC2)[C@@H]1O -0.896
O=C(NC1CC1)[C@@H]1c2ccccc2C(=O)N(Cc2ccc(OC(F)(F)F)cc2)[C@H]1c1ccc(CO)cc1 -0.233
CCOC(=O)C1=CC[C@@H](c2ccc(OC)cc2)N(S(=O)(=O)c2ccc(C)cc2)[C@H]1CC 0.505
CC1CC/C=C\[C@H]2OC34C=CCN(C(C)(C)C)C(=O)[C@H]3N(CCCO)C(=O)[C@@H]4C2C(=O)O1 (stereo partly drawn) 0.261
C=C(C)[C@@H]1CC=C(C(O)C2C=CC3C(=O)N(c4ccccc4)C(=O)C3N2Nc2ccc([N+](=O)[O-])cc2)CC1 (stereo partly drawn) 0.741
C=CCOC(=O)[C@@H]1[C@H]2C(=O)O[C@H](c3ccccc3)[C@H](c3ccccc3)N2[C@H](c2ccc(OCCOC(=O)[C@H]3C[C@H]4C(=O)NCC(=O)N4[C@H]3c3cccc(OCCO)c3)cc2)[C@@]12C(=O)Nc1ccc(I)cc12 3.08
COC(=O)[C@H](Cc1ccccc1)N1CC2=CCCC=C[C@@H]2[C@H]1[C@H](O)Cc1ccccc1 -0.565
CC(=O)OCC1C2CC[C@H]3C(OCc4ccc(F)cc4C(F)(F)F)OC[C@]4(C)[C@H]3C2=C(CN4C(=O)OC(C)(C)C)[C@H](C)C1COC(C)=O (stereo partly drawn) 1.14
CC(=O)c1ccc(C(O)C2C=CC3C(=O)N(c4ccccc4)C(=O)C3N2Nc2ccc(C(C)C)cc2)cc1 (stereo not drawn) 0.503
CC(C)NC(=O)[C@@]1(C)c2ccccc2C(=O)N(Cc2ccccc2)[C@H]1c1ccc(CO)cc1 0.5
CCCCC(O)C1C=CC2C(=O)N(c3ccccc3)C(=O)C2N1Nc1ccc([N+](=O)[O-])cc1 (stereo not drawn) 1.03
Cc1ccc(S[C@]2(C(=O)NC3CC3)CC(=O)N(C(C)C)[C@@H]2c2ccc(CO)cc2I)cc1 -0.227
COCCOC(=O)N1C(=O)[C@@]2(c3cc(C#CCC(C(=O)OC)C(=O)OC)ccc31)[C@H](C(=O)Nc1nc3ccccc3s1)[C@H]1C(=O)O[C@H](c3ccccc3)[C@H](c3ccccc3)N1[C@@H]2c1ccc(OCCO)cc1 2.54
COC(=O)C1=CC(CCCO)=CC(c2cccs2)N(Cc2cc3c(cc2Br)OCO3)C=C1C(=O)OC (stereo not drawn) 0.173
CN1C(=O)C2C(C1=O)C1C=C(c3ccc(CO)cc3)C2C(C2CC2)N1C (stereo not drawn) -0.305
COCCCNC(=O)[C@@H]1c2ccccc2C(=O)N(Cc2ccc(OC(F)(F)F)cc2)[C@H]1c1ccc(CO)cc1 0.801
COCCCNC(=O)[C@@]1(CCC(=O)OC(C)(C)C)COC(c2ccc(OCCCO)cc2)=N1 -0.978
O=C(O)[C@H](Cc1ccccc1)n1cc(C2(O)CCCCC2)nn1 0.055
CN(C)CCCC[C@@H]1NC(=O)[C@@H]2C[C@H](C(=O)NCCCCCCNC(=O)CS)[C@H](c3ccc(O)cc3)N2C1=O 0.767
COC(=O)[C@@]1(Cc2ccc(OC)cc2)[C@H]2c3cc(C(=O)N4CCCC4)n(CCn4cc([N+](=O)[O-])nc4C)c3C[C@H]2CN1C(=O)c1ccccc1 2.04
[N-]=[N+]=NCc1ccccc1[C@@H]1OC(c2ccc(OCCCO)cc2)=N[C@]1(Cc1ccccc1N=[N+]=[N-])C(=O)O 1.42
C=CCOC(=O)[C@H]1[C@@H]2C(=O)O[C@@H](c3ccccc3)[C@@H](c3ccccc3)N2[C@@H](c2ccc(OCCOC(=O)[C@H]3C[C@H]4C(=O)N[C@@H](CC(C)C)C(=O)N4[C@H]3c3ccc(O)cc3)cc2)[C@]12C(=O)Nc1ccccc12 2.65
COc1ccc([Si](C)(C)[C@H]2[C@H](CC(=O)N3Cc4ccccc4C[C@H]3CO)O[C@@]3(C(=O)N(c4ccccc4)c4ccccc43)[C@@H]2C)cc1 0.0943
N#Cc1ccc(-c2cccc(=O)o2)cc1 0.0767
COCCOC(=O)N1C(=O)[C@@]2(c3ccccc31)[C@H](C(=O)N1CCN(c3ncccn3)CC1)[C@H]1C(=O)O[C@H](c3ccccc3)[C@H](c3ccccc3)N1[C@@H]2c1ccccc1OCCO 3.3
NC(=O)NCC#Cc1ccc2c(c1)[C@]1(C(=O)N2)[C@H](c2ccc(OCCO)cc2)N2[C@H](c3ccccc3)[C@H](c3ccccc3)OC(=O)[C@H]2[C@@H]1C(=O)O 1.01
COC(=O)[C@@]1(Cc2ccc(OC)cc2)[C@H]2c3cc(C(=O)N(C)C)[nH]c3C[C@H]2CN1C(=O)c1ccccc1 -0.471
